Results filed as inconclusive are left out. A number with no mark means an inactive call. The source made the active and inactive calls. Unless noted, calls follow the shape of the dose curve; as a rule, active = well fitted curve in the direction sought with a large enough effect; inconclusive = small, poorly fitted or top-dose-only effect, or another doubt; inactive = no such curve, though single readings can be large; an effect the other way counts as inactive or inconclusive.

Test [1] concerns the target Voltage-gated inwardly rectifying potassium channel KCNH2 (Homo sapiens) (UniProt Q12809). Briefly: qHTS Assay for Small Molecule Inhibitors of the Human hERG Channel Activity (AID 588834).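 Also: lower thallium flux fluorescence means stronger hERG block; nearly all actives have a fitted effect of over 50% in size.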 Also: potency is read from the fitted curve at half-maximal effect. The method in brief: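 Thallium serves as surrogate for K+ influx through BacMam-delivered hERG in U2OS cells. Compounds are added for about 10 minutes after dye loading; stimulation buffer then starts flux, monitored kinetically on FDSS.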
Background: qHTS replaces the single test concentration by a dilution series.

Test [2] has as its target Luciferin 4-monooxygenase (Photinus pyralis) (UniProt P08659). In words: Biochemical firefly luciferase enzyme assay for NPC (AID 624030). Also: nearly all actives have a fitted effect of over 70% in size. Also: potency is read from the fitted curve at half-maximal effect. The method in brief:
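Direct inhibition of firefly luciferase enzyme (10 nM final, 50 mM Tris Acetate) assessed by luminescence within 5 minutes. Percent activity scaled between DMSO and PTC124 positive control, with concentration-effect curves classified by fit quality and response.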

Test [3] can be described thus: S16 Schwann cell viability assay (CellTiter-Glo assay) (AID 624031). Also: nearly all actives have a fitted effect of over 70% in size. Also: potency is read from the fitted curve at half-maximal effect. The method in brief:
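Cells were seeded at 500-750 per well in phenol red-free DMEM with 10% FBS and left overnight. Compounds or DMSO were pinned in, incubation ran 24 h at 37 °C/5% CO2, then CellTiter-Glo reagent was added and luminescence measured.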

Test [4] in a line: S16 Schwann cell PMP22 intronic element firefly luciferase assay (AID 624032). Also: nearly all actives have a fitted effect of over 30% in size. Also: potency is read from the fitted curve at half-maximal effect. The method in brief:
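Luciferase reporter of PMP22 intronic-element expression in stably transfected S16 rat Schwann cells, read by ONE-Glo luminescence after 24 h compound exposure at 37 C. Activity scaled between DMSO (0%) and positive-control PTC124; concentration-effect curves quality-classified.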

The nature of test [5]: S16 Schwann cell PMP22 intronic element beta-lactamase assay (AID 624044; calls by dose curve;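 also: 0% = DMSO and -100% = potassium clavulanate positive control; nearly all actives have a fitted effect of over 15% in size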). The conditions noted are these: S16 rat Schwann cells, PMP22 element beta-lactamase FRET, 24 h; ratio activity, negative = inhibition: at 38.3 µM (top of the series) unless noted. The method in brief: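 Beta-lactamase reporter under a PMP22 intronic regulatory element in stable S16 rat Schwann cells; 24 h compound exposure. 460 nm blue signal normalized between DMSO (0%) and potassium clavulanate, with 535 nm FRET tracking viability; curves classed by r2 and response.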

Test [6] is described as follows: qHTS assay for small molecule activators of the p53 signaling pathway (AID 651743; active = well fitted activation curve with a large enough effect in the signal ratio, not every such curve was filed as active; the % refers to the signal ratio; also: % of control where 0% means no effect). The note with it: HCT-116 p53RE-bla, beta-lactamase FRET ratio, 16 h; activation: stronger effect = higher value. The procedure, abridged:
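After 16 hours compound treatment at 37 C, HCT-116 cells stably expressing p53RE-driven beta-lactamase were loaded with LiveBLAzer B/G FRET substrate for 2 hours at room temperature. Fluorescence intensity served as the p53 activation read-out.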

Test [7] can be described thus: qHTS assay for environmental chemicals that activate the Aryl hydrocarbon Receptor (AhR) signaling pathway (AID 651777). Also: % of control where 0% means no effect; nearly all actives have a fitted effect of over 15% in size. The conditions noted are these: 1A2-DRE human hepatoma cells, luciferase, 24 h; activation: stronger effect = higher value. The procedure, abridged:
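AhR activation is scored as a rise in luciferase from a stable DRE–CYP1A2 promoter construct in human hepatoma cells. Treatment lasts 24 hr at 37 C; detection uses One-Glo after 30 min at room temperature.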

Sequence of Luciferin 4-monooxygenase (Photinus pyralis) (P08659 whole entry, looked up): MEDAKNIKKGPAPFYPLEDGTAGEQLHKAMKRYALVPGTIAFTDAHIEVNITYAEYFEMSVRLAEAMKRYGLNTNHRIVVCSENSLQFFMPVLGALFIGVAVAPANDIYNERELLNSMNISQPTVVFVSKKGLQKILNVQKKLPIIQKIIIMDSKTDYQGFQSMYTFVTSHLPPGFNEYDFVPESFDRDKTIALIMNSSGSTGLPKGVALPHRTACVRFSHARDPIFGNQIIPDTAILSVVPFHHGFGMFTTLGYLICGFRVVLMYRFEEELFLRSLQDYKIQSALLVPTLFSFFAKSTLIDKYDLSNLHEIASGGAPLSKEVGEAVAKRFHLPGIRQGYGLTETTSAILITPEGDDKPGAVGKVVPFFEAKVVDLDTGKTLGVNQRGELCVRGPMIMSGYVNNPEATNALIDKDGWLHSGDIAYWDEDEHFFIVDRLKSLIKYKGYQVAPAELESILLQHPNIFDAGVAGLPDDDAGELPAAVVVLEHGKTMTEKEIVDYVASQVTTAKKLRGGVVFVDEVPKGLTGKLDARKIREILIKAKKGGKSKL
Sequence of Voltage-gated inwardly rectifying potassium channel KCNH2 (Homo sapiens) (Q12809 whole entry, looked up): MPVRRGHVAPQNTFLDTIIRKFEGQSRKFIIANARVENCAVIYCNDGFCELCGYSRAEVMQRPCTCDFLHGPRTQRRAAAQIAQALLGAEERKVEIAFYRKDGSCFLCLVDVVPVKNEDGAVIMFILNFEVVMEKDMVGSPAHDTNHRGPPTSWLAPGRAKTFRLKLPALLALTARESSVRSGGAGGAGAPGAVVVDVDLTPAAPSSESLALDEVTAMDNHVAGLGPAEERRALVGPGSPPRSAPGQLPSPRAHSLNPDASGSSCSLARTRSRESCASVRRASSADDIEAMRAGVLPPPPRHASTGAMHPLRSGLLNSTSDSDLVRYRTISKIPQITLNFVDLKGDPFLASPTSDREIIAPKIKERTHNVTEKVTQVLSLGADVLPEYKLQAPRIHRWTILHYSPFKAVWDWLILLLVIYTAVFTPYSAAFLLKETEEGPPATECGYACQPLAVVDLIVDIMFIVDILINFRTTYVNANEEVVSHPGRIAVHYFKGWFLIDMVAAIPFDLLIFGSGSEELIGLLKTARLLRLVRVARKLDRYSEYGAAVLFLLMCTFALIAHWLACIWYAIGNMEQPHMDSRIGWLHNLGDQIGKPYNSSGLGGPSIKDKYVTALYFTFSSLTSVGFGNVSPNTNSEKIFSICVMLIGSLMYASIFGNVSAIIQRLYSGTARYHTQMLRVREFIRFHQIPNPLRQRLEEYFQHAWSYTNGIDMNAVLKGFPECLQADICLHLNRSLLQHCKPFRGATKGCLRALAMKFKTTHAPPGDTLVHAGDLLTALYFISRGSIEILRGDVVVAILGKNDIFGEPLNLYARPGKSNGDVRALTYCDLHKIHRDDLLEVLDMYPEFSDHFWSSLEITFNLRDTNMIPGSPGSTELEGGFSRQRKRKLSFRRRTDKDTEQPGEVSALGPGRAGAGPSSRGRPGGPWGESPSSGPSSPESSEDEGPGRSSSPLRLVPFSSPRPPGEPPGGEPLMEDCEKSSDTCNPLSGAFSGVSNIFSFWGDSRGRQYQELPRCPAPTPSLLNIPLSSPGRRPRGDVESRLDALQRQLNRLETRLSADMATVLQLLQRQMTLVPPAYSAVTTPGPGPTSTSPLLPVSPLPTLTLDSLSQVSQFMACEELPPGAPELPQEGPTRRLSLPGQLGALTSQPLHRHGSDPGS

In the case of `FC(F)(F)C(F)(F)C(F)(F)C(F)(F)C(F)(F)F`, the Potency entry in test [1], in test [2], in test [3] and in test [4] was “inactive” throughout. The ratio activity, negative = inhibition in test [5] was 0%.

Consider `NC(=O)[C@@H]1CCCN1C(=O)[C@H](Cc1cnc[nH]1)NC(=O)[C@@H]1CCC(=O)N1`, for which the Potency result in test [1], in test [2], in test [3] and in test [4] was “inactive” in each case. Also, the ratio activity, negative = inhibition in test [5] is 6.16%.

On to `CCc1ncnc2cc(OC)c(OC)cc12`, for which the Potency entry in test [1], in test [2], in test [3] and in test [4] was “inactive” each time. In addition, the ratio activity, negative = inhibition in test [5] is -3.22%.

As to `O=C(O)c1ccc(NC(=O)[C@H](Cc2ccc(O)cc2)NC(=O)c2ccccc2)cc1`, the Potency result in test [1], in test [2] and in test [3] was “inactive” in each case. Besides, the ratio activity, negative = inhibition in test [5] is 6%.

Take `Cc1cc(-c2ccc(N=Nc3c(S(=O)(=O)O)cc4cc(S(=O)(=O)O)cc(N)c4c3O)c(C)c2)ccc1N=Nc1c(S(=O)(=O)O)cc2cc(S(=O)(=O)O)cc(N)c2c1O`: the Potency result in test [1] was “inactive”. In addition, the Potency in test [2] was 9.07 µM (active); in test [3] it was 12.8 µM (active). For the same compound, the ratio activity, negative = inhibition in test [5] is 8.59%.

Turning to `Cc1c(C)c2c(c(C)c1OC(=O)CCC(=O)O)CC[C@@](C)(CCC[C@H](C)CCC[C@H](C)CCCC(C)C)O2`, the Potency result in test [1], in test [2], in test [3] and in test [4] was “inactive” throughout. In addition, the ratio activity, negative = inhibition in test [5] is -15.1%.

Take `CC(CNC(=O)c1cccnc1)NC(=O)c1cccnc1` (stereo not given): the Potency entry in test [1], in test [2] and in test [3] was “inactive” throughout. For the same compound, the ratio activity, negative = inhibition in test [5] is 0%.

Take `CSc1nc2cc(Oc3cccc(Cl)c3Cl)c(Cl)cc2[nH]1`: in test [1], the Potency was 31.6 µM (active). The Potency entry in test [2] and in test [3] was “inactive” throughout. The ratio activity, negative = inhibition in test [5] is -0.19%.

Regarding `NC(=O)C1c2ccccc2CCc2ccccc21`, the Potency entry in test [1], in test [2], in test [3] and in test [4] was “inactive” each time. The ratio activity, negative = inhibition in test [5] was -1.01%.

Regarding `CCCCC[C@H](O)/C=C/[C@H]1[C@H](O)CC(=O)[C@@H]1C/C=C\CCCC(=O)O`, the Potency result in test [1], in test [2] and in test [3] was “inactive” throughout. In addition, the ratio activity, negative = inhibition in test [5] is -1.59%.

Turning to `CC(C)C1=CC2=CC[C@@H]3[C@](C)(CCC[C@@]3(C)C(=O)O)[C@H]2CC1`, the Potency result in test [1], in test [2] and in test [3] was “inactive” throughout. Also, the ratio activity, negative = inhibition in test [5] is -5.72%.

With `Cn1cc(NC(=O)c2cc(NC(=O)c3cc(NC=O)cn3C)cn2C)cc1C(=O)NCCC(=N)N`, the Potency entry in test [1], in test [2] and in test [3] was “inactive” each time. Also, in test [5], the ratio activity, negative = inhibition is 5.48%.

Consider `CC(C)CCCCCCc1ccc(O)cc1`, for which the Potency entry in test [1], in test [2], in test [3] and in test [4] was “inactive” each time. In addition, the ratio activity, negative = inhibition in test [5] was -8.37%. Moreover, the activation is 2.32% in test [6] and 0.323% in test [7].

Take `CCOc1ccc(NC(=S)Nc2ccc(OCC)cc2)cc1`: the Potency result in test [1], in test [2] and in test [3] was “inactive” each time. The ratio activity, negative = inhibition in test [5] was -1.68%.

With `OCCCNc1ccccc1`, the Potency entry in test [1], in test [2], in test [3] and in test [4] was “inactive” each time. In test [5], the ratio activity, negative = inhibition is 0.736%.

With `CCCCCCCCCCCCOCCCN`, the Potency result in test [1], in test [2], in test [3] and in test [4] was “inactive” each time. The ratio activity, negative = inhibition in test [5] was 0.509%.

In the case of `C#C[C@]1(O)CC[C@@H]2[C@H]3CCC4=CC(=O)CC[C@H]4[C@H]3C(=C)C[C@@]21CC`, the Potency entry in test [1], in test [2] and in test [3] was “inactive” in each case. In addition, the ratio activity, negative = inhibition in test [5] is -9.17% (active).

On to `COc1ccc(-c2noc(CC(=O)O)c2-c2ccc(OC)cc2)cc1`, for which the Potency result in test [1], in test [2] and in test [3] was “inactive” in each case. In test [5], the ratio activity, negative = inhibition was -1.01%.

Regarding `NCC[C@H](O)C(=O)N[C@@H]1C[C@H](N)[C@@H](O[C@H]2O[C@H](CN)[C@@H](O)[C@H](O)[C@H]2O)[C@H](O)[C@H]1O[C@H]1O[C@H](CO)[C@@H](O)[C@H](N)[C@H]1O`, the Potency result in test [1], in test [2] and in test [3] was “inactive” in each case. Moreover, the ratio activity, negative = inhibition in test [5] is -4.63%.

On to `CC(CCc1ccc(O)cc1)NCC(O)c1ccc(O)cc1` (stereo not given), for which the Potency is 1.78 µM (active) in test [1] and 2.03 µM (active) in test [4]. In addition, the Potency result in test [2] and in test [3] was “inactive” throughout. In test [5], the ratio activity, negative = inhibition was -5.84%.

On to `CC(=O)N[C@@H]1C(O[C@H]2O[C@H](C(=O)O)C(O)[C@H](O)[C@H]2O)[C@H](O)[C@@H](CO)O[C@H]1O[C@@H]1C(C(=O)O)O[C@@H](O[C@H]2[C@H](O)[C@@H](CO)OC(O)[C@@H]2NC(C)=O)[C@H](O)[C@H]1O` (stereo not given in full), for which the Potency entry in test [1], in test [2] and in test [3] was “inactive” throughout. Moreover, in test [5], the ratio activity, negative = inhibition is 1.9%.

With `CC(=O)Oc1cccc2c1C(=O)c1c(OC(C)=O)cc(C(=O)O)cc1C2=O`, the Potency entry in test [1], in test [2] and in test [3] was “inactive” each time. Also, the ratio activity, negative = inhibition in test [5] is 0.316%.

As to `COc1ccc(/C=N/NC(=O)c2ccncc2)c(C(=O)O)c1OC`, the Potency result in test [1], in test [2] and in test [3] was “inactive” throughout. The ratio activity, negative = inhibition in test [5] was 4.12%.

Regarding `CC12CCC(C1)C(C)(C)C2=O` (stereo not given), the Potency result in test [1], in test [2], in test [3] and in test [4] was “inactive” each time. Also, the ratio activity, negative = inhibition in test [5] was 1.35%.

Turning to `CN1C(=O)C[C@@H](C(=O)N[C@@H](Cc2cnc[nH]2)C(=O)N2CCC[C@H]2C(N)=O)NC1=O`, the Potency result in test [1], in test [2] and in test [3] was “inactive” throughout. Also, in test [5], the ratio activity, negative = inhibition is -0.824%.

In the case of `NC(N)=NCC1COc2ccccc2O1` (stereo not given), the Potency result in test [1], in test [2] and in test [3] was “inactive” throughout. Moreover, the ratio activity, negative = inhibition in test [5] is 2.65%.

Turning to `Nc1ncnc2c1ncn2CCOCP(=O)(O)O`, the Potency entry in test [1], in test [2], in test [3] and in test [4] was “inactive” each time. For the same compound, the ratio activity, negative = inhibition in test [5] is 0.57%.

`O=P(O)(O)OC[C@H]1O[C@](O)(COP(=O)(O)O)[C@@H](O)[C@@H]1O`: the Potency entry in test [1], in test [2] and in test [3] was “inactive” each time. Besides, the ratio activity, negative = inhibition in test [5] is 3.08%.

Regarding `CC(=O)Oc1cc(C(F)(F)F)ccc1C(=O)O`, the Potency result in test [1], in test [2], in test [3] and in test [4] was “inactive” throughout. The ratio activity, negative = inhibition in test [5] is -5.78% [at 17.1 µM].

As to `CC(C)[C@@H](N)C(=O)O`, the Potency result in test [1], in test [2], in test [3] and in test [4] was “inactive” throughout. For the same compound, the ratio activity, negative = inhibition in test [5] was 0.806%.

As for `O=C(O)CCC(=O)c1ccc(-c2ccccc2)cc1`, the Potency entry in test [1], in test [3] and in test [4] was “inactive” throughout. Moreover, the Potency in test [2] was 4.36 µM (active). Moreover, the ratio activity, negative = inhibition in test [5] was 0.885% [at 17.1 µM].

For `CCN(CC)CCOc1ccc2nc(N(C)C)sc2c1`, the Potency entry in test [1], in test [2], in test [3] and in test [4] was “inactive” in each case. For the same compound, the ratio activity, negative = inhibition in test [5] is 0.178%.

These data come from PubChem BioAssay (NCATS).
